Bioassay records from PubChem.
The entries come from a sample that favours hits as a whole.
RE007 growth inh = less growth of the S. pombe RE007 Vpr strain; S. pombe RE007 Vpr strain, BacTiter-Glo ATP luminescence, 24 h; Potency, µM (highest dose often 92.2 µM), usual class: inhibitors; 360,000 compounds, 0.21% hits; active = well fitted falling curve with a large enough effect; inconclusive = small, poorly fitted or top-dose-only effect; inactive = no such curve, though single readings can be large or run the other way; note: nearly all actives have a fitted effect of over 50% in size
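Fission yeast strain RE007, carrying one chromosomally integrated HIV-1 vpr copy, was seeded at OD 0.01 in PMG+AL medium with 23 nL pinned compound. After 24 h at 30 °C and 99% humidity, viability was read by BacTiter-Glo luminescence.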
Cycloheximide cs = counter-screen hit for Shiga toxin inhibitors, cycloheximide; 300,000 compounds, 12% hits; max response, %; cell reporter, cycloheximide protein synthesis inhibition counterscreen; AID 2314; in the data active = max response mostly above about 13%, no sharp cut-off; inactive = mostly below about 14%; note: read at 38.3 µM for the half of the compounds with a filed dose
TbPYK inhibitor = blocks Trypanosoma brucei pyruvate kinase | 410,000 compounds, 0.12% hits | TbPYK enzyme, Kinase-Glo Plus ATP luminescence, 45 min | Potency, µM (top dose mostly 76.8 µM), most hits filed as inhibitors | AID 624173 | Q57TT1; note: nearly all actives have a fitted effect of over 50% in size
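TbPYK + substrate in 50 mM TEA pH 7.2, 100 mM KCl, 10 mM MgCl2, 0.05% BSA, 0.01% Tween-20; cpd pinned; ADP 130 uM final; 45 min RT; Kinase-Glo Plus 10 min; luminescence endpoint.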
Shiga toxin inh = inhibitors of Shiga toxin in Vero cells. Vero cells, Shiga toxin protein synthesis inhibition reporter. inhibition, % at 38.7 µM. 290,000 compounds, 9.2% hits; in the data active = inhibition mostly above about 28%, no sharp cut-off; inactive = mostly below about 43%
LmPK inh = blocks Leishmania mexicana pyruvate kinase activity; Q27686; purified LmPK, Kinase-Glo ATP luminescence, 1 h; Potency, µM (series often up to 57.5 µM), most hits filed as inhibitors; 290,000 compounds, 0.37% hits; AID 1721
Target sequence (Q27686 whole entry, looked up): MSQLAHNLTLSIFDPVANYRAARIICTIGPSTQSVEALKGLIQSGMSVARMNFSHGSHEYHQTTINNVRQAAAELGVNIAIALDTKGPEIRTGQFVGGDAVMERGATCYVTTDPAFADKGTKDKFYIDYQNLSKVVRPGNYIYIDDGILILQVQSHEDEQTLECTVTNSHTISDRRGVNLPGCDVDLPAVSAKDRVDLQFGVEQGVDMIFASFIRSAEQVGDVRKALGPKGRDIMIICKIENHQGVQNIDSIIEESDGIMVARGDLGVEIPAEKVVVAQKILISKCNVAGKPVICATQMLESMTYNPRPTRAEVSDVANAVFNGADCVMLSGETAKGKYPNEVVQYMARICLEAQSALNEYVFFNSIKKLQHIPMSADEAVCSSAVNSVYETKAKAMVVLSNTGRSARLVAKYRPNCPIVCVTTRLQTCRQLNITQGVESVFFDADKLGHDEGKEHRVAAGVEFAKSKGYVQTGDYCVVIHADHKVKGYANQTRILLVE
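0.1 nM LmPK, 0.5 mM PEP, 0.1 mM ADP; 50 mM imidazole pH 7.2, 7 mM MgCl2, 50 mM KCl; 1 h RT. Kinase-Glo luminescence readout, normalized to no-enzyme (full inhibition) and uninhibited wells.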
Giardia FBPA inh = Giardia lamblia aldolase inhibition; A8B2U2; purified Giardia FBPA; Potency, µM (doses to about 59.6 µM), usual class: inhibitors; 290,000 compounds, 0.71% hits; AID 2451; note: nearly all actives have a fitted effect of over 55% in size
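Giardia FBPA (40 nM reagent) was preincubated 10 min at RT with compound (up to 57.5 uM final), then substrate plus GAPDH/TPI/NAD/arsenate coupling system with diaphorase/resazurin was added; resorufin fluorescence (525/598 nm) was read after 20 min.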
Of the large screens only hits and unclear results are named; the others gave an inactive call. Unless noted, calls come from the whole dose curve; as a rule, active = well fitted curve in the direction sought with a large enough effect; inconclusive = small, poorly fitted or top-dose-only effect, or another doubt; inactive = no such curve, though single readings can be large; an effect the other way counts as inactive or inconclusive.

CCN1C(=O)C(Cc2nc3ccccc3c(=O)n2C)c2cc(C)ccc21 (configuration not stated)	none (no result: RE007 growth inh, Cycloheximide cs, Shiga toxin inh, LmPK inh, Giardia FBPA inh)
O=C1NCCN/C1=C\C(=O)c1ccc(Br)cc1	Cycloheximide cs 45, Shiga toxin inh 64
Cc1ccc(OCC(O)CNC(=O)c2ccccc2C(=O)O)cc1 (configuration not stated)	Cycloheximide cs 18
O=C(Nc1cccc(Cl)c1)c1cnn2cccnc12	Cycloheximide cs 38, Shiga toxin inh active
CC(C)OCCCN1CC(=O)N2C(c3ccccc3)c3[nH]c4ccccc4c3C[C@H]2C1=O (some centres not stated)	Cycloheximide cs 21, Shiga toxin inh 56
CCOC(=O)c1ccc(NC(=O)c2cc(F)c(F)cc2Cl)cc1	Cycloheximide cs 18
Cc1ccc(NCc2nc3ccccc3n2C)cc1	Cycloheximide cs 49, Shiga toxin inh 95, LmPK inh inconclusive
COc1ccccc1CN1CC(C(=O)N2CCC(C(=O)c3ccccc3)CC2)CCC1=O (configuration not stated)	Cycloheximide cs 35.5, Shiga toxin inh 58.5 (no result: Giardia FBPA inh)
CCOC(=O)N1CCC(NC(=O)c2cnn(-c3cccc(F)c3)c2-n2cccc2)CC1	none (no result: RE007 growth inh, Cycloheximide cs, Shiga toxin inh, LmPK inh, Giardia FBPA inh)
CC(O)CNCc1ccccc1C(F)(F)F (configuration not stated)	none
CN[C@H]1C[C@H]2c3[nH]c4ccc(-c5cccc(C)c5)cc4c3CCN2C[C@H]1[C@H](C)O	none (no result: Cycloheximide cs, Shiga toxin inh, LmPK inh, Giardia FBPA inh)
CCN(Cc1ccccc1)C(=O)c1cc2ccc3cccnc3c2[nH]1	none (no result: RE007 growth inh, Cycloheximide cs, Shiga toxin inh, LmPK inh, Giardia FBPA inh)
O=C(N/N=C/c1ccc(O)cc1)Nc1cccc2nsnc12	Cycloheximide cs 40, Shiga toxin inh 94
CCc1ccccc1NC(=S)N1N=CCC1c1ccccc1 (configuration not stated)	Cycloheximide cs 17
O=C(NCCSc1ccccc1)c1ccccc1Cl	Cycloheximide cs 63.7, Shiga toxin inh 97.0
CC1(C)CC(=O)C/C(=N/Nc2nc3ccccc3s2)C1	Cycloheximide cs 40, Shiga toxin inh 43
Cc1ccc(C(c2sc3nc(-c4ccco4)nn3c2O)N2CCCCC2)cc1 (configuration not stated)	none (no result: RE007 growth inh, Cycloheximide cs, Shiga toxin inh, LmPK inh, Giardia FBPA inh)
Fc1cccc(CSc2nc3ncc(Cl)cc3[nH]2)c1	Cycloheximide cs 20
CSc1nc(S(C)(=O)=O)nc2[nH]c(=O)[nH]c12	none (no result: Cycloheximide cs, Shiga toxin inh, LmPK inh, Giardia FBPA inh)
COc1ccccc1C(=O)Nc1nnc(-c2ccco2)s1	Cycloheximide cs 42, Shiga toxin inh 133
O=C(NNC(=O)c1ccccc1F)c1ccc2[nH]c(=O)c(=O)[nH]c2c1	Cycloheximide cs 34.0, Shiga toxin inh 41.3
Fc1ccccc1N1CC(c2ccccc2)C(c2cccs2)=N1 (configuration not stated)	none
Cc1ccccc1C(=O)NCCSc1ccccc1	Cycloheximide cs 32.1
Cc1ncc(C[n+]2csc(CCOP(=O)(O)O)c2C)c(N)n1	none (no result: RE007 growth inh, Cycloheximide cs, Shiga toxin inh, LmPK inh, Giardia FBPA inh)
CC1CCC2C(=O)N3C(CCC(C)C3c3ccc(-c4ccco4)cc3)C(=O)N2C1c1ccc(-c2ccco2)cc1 (configuration not stated)	none (no result: RE007 growth inh, Cycloheximide cs, TbPYK inhibitor, Shiga toxin inh, LmPK inh)
CC1=CN2C(=N)/C(=C/c3ccc(C)o3)C(=O)N=C2S1	Cycloheximide cs 24, Shiga toxin inh 53
CCC(=O)N(Cc1ccco1)c1nc(C(=O)Nc2ccc(Cl)cc2)c(C)s1	Cycloheximide cs 33, Shiga toxin inh 54
CCCCOc1cccc(C(=O)Nc2ccc(NC(=O)c3cccs3)cc2)c1	none
CCOC(=O)N1CCC(NC(=O)c2cc3cc4cc(OC)ccc4nc3o2)CC1	none
Cc1cccc2cc(C#N)c(SCc3nnc(-c4ccccc4[N+](=O)[O-])o3)nc12	none
Cc1cc(NC(=O)Nc2ccc(F)c(Cl)c2)no1	Cycloheximide cs 28.4, Shiga toxin inh 28.8
COC(=O)C1C(=O)C=C(Nc2ccc(F)cc2F)CC1c1ccccc1 (configuration not stated)	Cycloheximide cs 21
CC(NC(=O)CN(c1ccc(Cl)cc1Cl)S(=O)(=O)c1ccccc1)c1ccccc1 (configuration not stated)	none (no result: RE007 growth inh, Cycloheximide cs, Shiga toxin inh, LmPK inh, Giardia FBPA inh)
COc1ccc(C(=O)NC2CCSc3ccccc32)cc1 (configuration not stated)	Cycloheximide cs 19, Shiga toxin inh 35 (no result: Giardia FBPA inh)
Cc1cc(/C=C2/C(=O)NN(c3ccccc3)C2=O)c(C)n1-c1cccc(O)c1	Cycloheximide cs 57, Shiga toxin inh 60
COc1ccc(Nc2nc3ccccc3n2C)cc1	Cycloheximide cs 35, Shiga toxin inh 40, Giardia FBPA inh inconclusive
COc1ccc(-c2c3c(=O)n(C)c(=O)n(C)c3c3n2-c2ccccc2NC3c2ccccc2OC)cc1 (configuration not stated)	none (no result: RE007 growth inh, Cycloheximide cs, Shiga toxin inh, LmPK inh, Giardia FBPA inh)
COc1ccc(OCC(=O)Nc2nc3c(s2)CCCC3)cc1	RE007 growth inh inconclusive, Cycloheximide cs 36, Shiga toxin inh 68 (no result: Giardia FBPA inh)
O=c1cc(-c2ccsc2)oc2cc(-c3ccc4c(c3)OCO4)ccc12	none (no result: Cycloheximide cs, Shiga toxin inh, LmPK inh, Giardia FBPA inh)
Cc1c(Cl)cccc1N1C(=O)CC(NNC(=O)c2cccs2)C1=O (configuration not stated)	Cycloheximide cs 20
